Data on twelve compounds can be found in PubChem BioAssay (NCI).

Molecules are shown by their SMILES. Values joined by “and” are separate entries in the source; they are usually repeats but may differ in a detail not shown here. Equal entries are not always repeated. The panel holds about 83,000 compounds, 20% with a hit somewhere; the sample as a whole holds those more often.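 Plates (96-well) were seeded with cells, treated with compound at one concentration, and incubated for 48 hours before percent growth was determined.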 Unmarked numbers belong to inactive results. Active and inactive are the calls of the source. How the source made its calls: active means growth percent below 10; inactive means the rest.

Some test systems named below: HCT-15 colon; HT29 colon; SNB-75 CNS; SNB-19 CNS; U251 CNS; PC-3 prostate; SK-MEL-5 melanoma; UACC-62 melanoma; LOX IMVI melanoma; SK-MEL-28 melanoma.
Holding throughout (assay): NCI-60 one-dose screen, 48 h (100 = growth as untreated, 0 = no growth, -100 = all killed)
Details in all cases: 10 µM unless noted

`COc1cc2cc(C(=O)N3C[C@@H](CCl)c4c3cc(OC(=O)N(CCC(=O)N3CCN(C)CC3)C3CCCCC3)c3ccccc43)[nH]c2c(OC)c1OC`: the growth with HCT-15 colon is -34.5% (active); in the assay with HT29 colon it was -34.5% (active); with SNB-75 CNS it was -75.7% (active); with SNB-19 CNS it was -5.79% (active); with U251 CNS it was -63.4% (active); in the assay on PC-3 prostate, -17.8% (active). Also, the growth with SK-MEL-5 melanoma was -99.2% (active); with UACC-62 melanoma it was -94.5% (active); in the assay with LOX IMVI melanoma, -96.6% (active); in the assay with SK-MEL-28 melanoma, -97.5% (active).
With `O=C(CSc1nnc(-c2ccc(-c3nc4ccccc4[nH]3)cc2)o1)Nc1ccccc1`, the growth in the assay on HCT-15 colon was 55.5%; with HT29 colon, 70.7%; with SNB-75 CNS it was 46.6%; with SNB-19 CNS, 3.01% (active); in the assay with U251 CNS, -61% (active); in the assay with PC-3 prostate it was 86.2%. In addition, the growth in the assay on SK-MEL-5 melanoma is 82.7%; with UACC-62 melanoma, 92.1%; in the assay on LOX IMVI melanoma, 3.54% (active); with SK-MEL-28 melanoma it was 36.3%.
`NC1(c2ccc(-c3ccc4ncnc(NCc5ccccc5)c4c3)cn2)COC1`: the growth in the assay on HCT-15 colon is 109% and 102%; in the assay on HT29 colon, 122% and 108%; with SNB-75 CNS, 115% and 103%; in the assay with SNB-19 CNS, 100% and 98.8%; with U251 CNS it was 112% and 108%; with PC-3 prostate it was 94.4% and 105%. In addition, the growth with SK-MEL-5 melanoma was 101% and 107%; with UACC-62 melanoma it was 104% and 94%; with LOX IMVI melanoma, 99% and 102%; in the assay with SK-MEL-28 melanoma, 104% and 107%.
`COc1ccc(-n2c(NC(=O)N3CCN(C)CC3)c(C#N)c3ccccc32)cc1`: the growth is 57.5% in the assay with HCT-15 colon; 84.2% in the assay on HT29 colon; -4.12% (active) in the assay on SNB-75 CNS; 52.9% in the assay on SNB-19 CNS; 41.9% in the assay on U251 CNS; 58.2% in the assay with PC-3 prostate. The growth with SK-MEL-5 melanoma was 37.4%; in the assay with UACC-62 melanoma, 50.9%; with LOX IMVI melanoma, 9.35% (active); in the assay with SK-MEL-28 melanoma, 68.8%.
In the case of `CN(C)c1nc(NCCNS(=O)(=O)c2ccc(C(=O)/C=C/c3ccc(Cl)cc3)cc2)nc(N2CCOCC2)n1`, the growth with HCT-15 colon is -53% (active); in the assay on HT29 colon, -80.6% (active); in the assay with SNB-75 CNS it was 45.4%; with SNB-19 CNS it was 60%; with U251 CNS it was -92% (active); in the assay on PC-3 prostate, 21.1%. Besides, the growth with SK-MEL-5 melanoma is 46.2%; in the assay on UACC-62 melanoma, 52.5%; in the assay with LOX IMVI melanoma, -94.3% (active); with SK-MEL-28 melanoma, 76.6%.
For `COc1cc(CNC(=O)C[C@H](C)CCC=C(C)C)ccc1OCc1cn(-c2ccc(Cl)c(Cl)c2)nn1`, the growth in the assay with HCT-15 colon was 29.4%; in the assay on HT29 colon, 78.3%; in the assay on SNB-75 CNS it was 47.2%; in the assay with SNB-19 CNS, 81.3%; in the assay on U251 CNS it was 48.2%; in the assay with PC-3 prostate, 65.9%. Moreover, the growth with SK-MEL-5 melanoma was 71.9%; with UACC-62 melanoma, 69.3%; in the assay on LOX IMVI melanoma, 50.6%; with SK-MEL-28 melanoma, 89.3%.
`N/C(=N\c1nc2ccccc2s1)NC(=O)Nc1ccccc1[N+](=O)[O-]`: the growth in the assay with HCT-15 colon is 5.8% (active); in the assay on HT29 colon it was -31.5% (active); with SNB-75 CNS it was 19.5%; in the assay with SNB-19 CNS it was 21.1%; in the assay with U251 CNS, 7.5% (active); in the assay on PC-3 prostate, 29.3%. In addition, the growth in the assay with SK-MEL-5 melanoma is -21.5% (active); with UACC-62 melanoma, 12%; in the assay on LOX IMVI melanoma, 10%; in the assay with SK-MEL-28 melanoma, 51%.
In the case of `O=C(CSc1nnc(-c2ccc(-c3nc4ccccc4[nH]3)cc2)o1)Nc1ccc(Cl)cc1`, the growth with HCT-15 colon was 19.3%; in the assay on HT29 colon it was 26.6%; with SNB-75 CNS, 62.4%; with SNB-19 CNS, -37.3% (active); with U251 CNS, -75.4% (active); with PC-3 prostate, 7.32% (active). In addition, the growth in the assay on SK-MEL-5 melanoma was 34.1%; with UACC-62 melanoma, 23.9%; in the assay with LOX IMVI melanoma, -92.4% (active); in the assay on SK-MEL-28 melanoma it was -85% (active).
In the case of `CS(=O)(=O)Nc1cccc(-n2c(COc3ccc(OC(F)(F)F)cc3)nc3ccccc32)c1`, the growth with HCT-15 colon was 94.6% and 105%; with HT29 colon, 103% and 114%; with SNB-75 CNS it was 55.4% and 95.4%; with SNB-19 CNS it was 93.8% and 101%; with U251 CNS, 85% and 101%; in the assay on PC-3 prostate it was 70.7% and 103%. The growth was 78.8% and 106% in the assay on SK-MEL-5 melanoma; 72.3% and 107% with UACC-62 melanoma; 83.7% and 110% in the assay with LOX IMVI melanoma; 118% and 133% in the assay with SK-MEL-28 melanoma.
On to `COc1cc(/C=N/NC(=O)c2ccc(OCc3nc4ccc(Cl)cc4[nH]3)cc2)cc(OC)c1OC`, for which the growth is 37.4% with HCT-15 colon; 21.4% in the assay on HT29 colon; 123% in the assay with SNB-75 CNS; 55.5% with SNB-19 CNS; 52.8% in the assay on U251 CNS; 35.5% in the assay on PC-3 prostate. In addition, the growth in the assay on SK-MEL-5 melanoma is -19.9% (active); in the assay with UACC-62 melanoma, 16.7%; in the assay with LOX IMVI melanoma, 26%; in the assay on SK-MEL-28 melanoma it was 32.4%.
For the compound `C#CCN(C)CCCOc1ccc(N(C)C(=O)c2cc(C(C)C)c(O)cc2O)cc1Cl`, the growth in the assay on HCT-15 colon was 4.84% (active); in the assay with HT29 colon, 9.18% (active); in the assay with SNB-75 CNS, 26.2%; in the assay with SNB-19 CNS, 22.1%; in the assay on U251 CNS, 11.4%; in the assay on PC-3 prostate it was 20%. For the same compound, the growth was -94.4% (active) in the assay on SK-MEL-5 melanoma, -17.6% (active) in the assay with UACC-62 melanoma, -89.2% (active) in the assay on LOX IMVI melanoma and 15.9% in the assay on SK-MEL-28 melanoma.
Take `CCOc1ccccc1NC(=O)N/C(N)=N/c1nc2ccccc2s1`: the growth was 2.52% (active) in the assay on HCT-15 colon; -48.7% (active) in the assay with HT29 colon; 32.8% in the assay on SNB-75 CNS; 14.7% in the assay on SNB-19 CNS; 10.4% in the assay on U251 CNS; 23.3% in the assay on PC-3 prostate. In addition, the growth in the assay on SK-MEL-5 melanoma is -40.9% (active); in the assay with UACC-62 melanoma, 28.1%; in the assay on LOX IMVI melanoma, 0.997% (active); in the assay with SK-MEL-28 melanoma, 54.3%.
